According to publication PMC11062922 (Nature Chemical Biology, 2023):
Read-outs that look alike come from different tables or passages of the source.

Tests used:
Parameters in all cases: species or system human, MV4-11 + K-562 + COLO205 + SK-N-BE2 + OVCAR-8
CDK17 = conditions: read-out: apparent Kd, n = 1
MAPK14 = conditions: read-out: apparent Kd, n = 1
EPHB6 = conditions: read-out: apparent Kd; compound concentrations: 100 nM and 1000 nM (sheet 'Samples'), CATDS: 4.3077369875392603E-2; n = 1
JAK2 = conditions: read-out: apparent Kd, n = 1
MAP2K5 = conditions: read-out: apparent Kd, compound concentrations: 100 nM and 1000 nM (sheet 'Samples'), n = 1
ACAD8 = conditions: read-out: apparent Kd, n = 1
CDKL5 = conditions: read-out: apparent Kd; compound concentrations:100 nM and 1000 nM (sheet 'Samples'); n = 1
FN3KRP = conditions: read-out: apparent Kd, n = 1
NQO1 = conditions: read-out: apparent Kd, n = 1
DDR2 = conditions: read-out: apparent Kd, n = 1
BMPR1B = conditions: read-out: apparent Kd; compound concentrations: 100 nM and 1000 nM (sheet 'Samples'), CATDS: 9.3434375492385105E-2; n = 1
CDK16 = conditions: read-out: apparent Kd, n = 1
EPHB1 = conditions: read-out: apparent Kd; compound concentrations:100 nM and 1000 nM (sheet 'Samples'); n = 1
FLT4 = conditions: read-out: apparent Kd, n = 1
[1] = compound concentrations:100 nM and 1000 nM (sheet 'Samples')

Which results are given for `O=S(=O)(CCOCc1ccc(-c2ccc3ncnc(Nc4ccc(OCc5cccc(F)c5)c(Cl)c4)c3c2)o1)c1ccccc1` [GW615311X]?
potency estimated from few doses (CDK17; compound concentrations: 100 nM and 1000 nM (sheet 'Samples'), CATDS: 2.3617209164995101E-2): 2010 nM; potency estimated from few doses (MAPK14; compound concentrations: 100 nM and 1000 nM (sheet 'Samples'), CATDS: 2.8626143180457999E-2): 1290 nM

With `Cc1cc(O)cc(C)c1/C=C/c1cncc(-c2nn[nH]n2)c1.Cl` [GW441806A] as the compound, how does the potency estimated from few doses (EPHB6) read?
Its potency estimated from few doses is 1670 nM.

And the potency estimated from few doses (JAK2; compound concentrations: 100 nM and 1000 nM (sheet 'Samples'), CATDS: 7.0798034106367105E-2)?
The potency estimated from few doses was 387 nM.

What about the potency estimated from few doses (MAP2K5; CATDS: 4.6114067598033499E-2) of the same compound?
Its potency estimated from few doses is 1310 nM.

What does the source list for `Nc1c(C(=O)c2ccccc2)cnn1-c1ccc(F)cc1` [RO1151246-000]?
potency estimated from few doses (ACAD8; [1]): 1760 nM; potency estimated from few doses (CDKL5): 997 nM; potency estimated from few doses (MAPK14; compound concentrations: 100 nM and 1000 nM (sheet 'Samples'), CATDS: 4.1752144248388801E-2): 1630 nM

Which potency estimated from few doses (FN3KRP; compound concentrations: 100 nM and 1000 nM (sheet 'Samples'), CATDS: 0.113294190935364) does the source give for `COc1cccc(C2=C(c3cn(C)c4c(C)cccc34)C(=O)NC2=O)c1` [RO3301012-000] here?
The potency estimated from few doses was 1300 nM.

What about the potency estimated from few doses (NQO1; compound concentrations: 100 nM and 1000 nM (sheet 'Samples'), CATDS: 0.106114123885474) of the same compound?
Its potency estimated from few doses is 1550 nM.

For `Cc1ccc(-n2nc(C(C)(C)C)cc2NC(=O)Nc2ccc(OCCN3CCOCC3)cc2)cc1` [BIRB0876BS], which potency estimated from few doses (ACAD8; [1]) is on record?
Its potency estimated from few doses is 2100 nM.

What about the potency estimated from few doses (DDR2; [1]) of the same compound?
Its potency estimated from few doses is 1140 nM.

And the potency estimated from few doses (JAK2; [1])?
Its potency estimated from few doses is 748 nM.

How did the potency estimated from few doses (ACAD8; compound concentrations: 100 nM and 1000 nM (sheet 'Samples'), CATDS: 9.6825044114723993E-2) turn out when `Cc1ccc(NC(=O)Nc2ccccc2)cc1-c1ccc(C(=O)Nc2ccncc2)cc1` [GSK1398471A] was run?
The potency estimated from few doses was 2180 nM.

And the potency estimated from few doses (MAP2K5; CATDS: 9.4548103744077197E-2)?
The potency estimated from few doses was 2350 nM.

With `Clc1ccc(-c2nn3ncccc3c2-c2ccnc(Nc3ccccc3)n2)cc1` [GW829055X] as the compound, how does the potency estimated from few doses (ACAD8; compound concentrations: 100 nM and 1000 nM (sheet 'Samples'), CATDS: 3.9352617982793499E-2) read?
Its potency estimated from few doses is 1220 nM.

And the potency estimated from few doses (BMPR1B)?
Its potency estimated from few doses is 264 nM.

And the potency estimated from few doses (CDK17; compound concentrations: 100 nM and 1000 nM (sheet 'Samples'), CATDS: 3.0637739748937999E-2)?
Its potency estimated from few doses is 2340 nM.

And the potency estimated from few doses (NQO1; compound concentrations: 100 nM and 1000 nM (sheet 'Samples'), CATDS: 4.2030828964441901E-2)?
The potency estimated from few doses was 1050 nM.

How did the potency estimated from few doses (FN3KRP; compound concentrations: 100 nM and 1000 nM (sheet 'Samples'), CATDS: 0.16649901321048899) turn out when `Cn1cc(C2=C(c3cccc([N+](=O)[O-])c3)C(=O)NC2=O)c2ccccc21` [RO0317474-000] was run?
Its potency estimated from few doses is 1070 nM.

`Cl.Fc1cccc(COc2ccc(Nc3ncnc4cc(-c5ccc[nH]5)sc34)cc2Cl)c1` [GW693881A] was tested. Which potency estimated from few doses (FN3KRP; compound concentrations: 100 nM and 1000 nM (sheet 'Samples'), CATDS: 0.20216809637719099) did it give?
The potency estimated from few doses was 791 nM.

What does the source list for `Cn1cc(C2=C(c3ccccc3[N+](=O)[O-])C(=O)NC2=O)c2ccccc21` [RO0317753-000]?
potency estimated from few doses (CDK16; compound concentrations: 100 nM and 1000 nM (sheet 'Samples'), CATDS: 7.8370889513180206E-2): 1340 nM; potency estimated from few doses (FN3KRP; compound concentrations: 100 nM and 1000 nM (sheet 'Samples'), CATDS: 8.17359273490917E-2): 1130 nM

How did the potency estimated from few doses (ACAD8; [1]) turn out when `COc1ccc(COc2ccc(Cc3cnc(N)nc3N)cc2OC)cc1` [GW632580X] was run?
Its potency estimated from few doses is 1640 nM.

Which potency estimated from few doses (FN3KRP; compound concentrations: 100 nM and 1000 nM (sheet 'Samples'), CATDS: 0.121909442798699) does the source give for `CC(=O)Nc1ccc2c(C3=C(c4cn(C)c5ccccc45)C(=O)NC3=O)cn(C)c2c1` [RO0317596-000] here?
The potency estimated from few doses was 1250 nM.

How did the potency estimated from few doses (ACAD8; compound concentrations: 100 nM and 1000 nM (sheet 'Samples'), CATDS: 0.11167502777980801) turn out when `COc1ccc(Nc2nccc(N3CCC(NC(=O)Nc4cccc(OC)c4)C3)n2)cc1` (stereo not drawn) [GSK1379742A] was run?
The potency estimated from few doses was 2090 nM.

And the potency estimated from few doses (NQO1; compound concentrations: 100 nM and 1000 nM (sheet 'Samples'), CATDS: 0.15295412535869199)?
The potency estimated from few doses was 1120 nM.

For `NC(=O)c1sc(-n2cnc3ccc(C(F)(F)F)cc32)cc1OCc1ccccc1Br` [GW853606X], which potency estimated from few doses (JAK2; [1]) is on record?
The potency estimated from few doses was 419 nM.

For `COc1cc(F)c(F)c(F)c1C(=O)c1cnc(NC2CCN(S(C)(=O)=O)CC2)nc1N` [RO4600703-000], which potency estimated from few doses (CDK16; [1]) is on record?
Its potency estimated from few doses is 51 nM.

And the potency estimated from few doses (CDK17; [1])?
Its potency estimated from few doses is 77.3 nM.

And the potency estimated from few doses (FN3KRP; [1])?
Its potency estimated from few doses is 549 nM.

How did the potency estimated from few doses (ACAD8; compound concentrations: 100 nM and 1000 nM (sheet 'Samples'), CATDS: 0.48469015722886899) turn out when `NS(=O)(=O)c1cccc(-c2ccc3nccc(-c4cccc(S(N)(=O)=O)c4)c3c2)c1` [GW867253X] was run?
The potency estimated from few doses was 2110 nM.

How did the potency estimated from few doses (ACAD8; compound concentrations: 100 nM and 1000 nM (sheet 'Samples'), CATDS: 0.13672361229607899) turn out when `CS(=O)(=O)c1ccc(-c2nc3n(c2-c2ccncc2)CCC3)cc1` [SKF-105942] was run?
Its potency estimated from few doses is 1400 nM.

And the potency estimated from few doses (NQO1; compound concentrations: 100 nM and 1000 nM (sheet 'Samples'), CATDS: 0.13363559113377599)?
The potency estimated from few doses was 1480 nM.

Which potency estimated from few doses (FN3KRP; compound concentrations: 100 nM and 1000 nM (sheet 'Samples'), CATDS: 0.23703756302713999) does the source give for `Cn1cc(C2=C(c3cn(CCCCCO)c4ccccc34)C(=O)NC2=O)c2ccccc21` [RO0318053-000] here?
The potency estimated from few doses was 69.9 nM.

Which results are given for `NC(=O)c1cccnc1COc1cc(-c2ccc(N3CCOCC3)nc2)cc2ncccc12` [BI01125081]?
potency estimated from few doses (ACAD8; [1]): 1930 nM; potency estimated from few doses (DDR2; [1]): 2240 nM; potency estimated from few doses (EPHB1): 738 nM

Which potency estimated from few doses (FLT4; compound concentrations: 100 nM and 1000 nM (sheet 'Samples'), CATDS: 3.2229986541726797E-2) does the source give for `COc1ccc(C2=C(c3cn(C)c4ccccc34)C(=O)NC2=O)cc1OC` [RO3206363-000] here?
Its potency estimated from few doses is 1770 nM.

`COc1cc(N2CCN(C(C)C)CC2)ccc1Nc1nc(Nc2cccc(F)c2C(=O)O)c2cc[nH]c2n1` [GSK1819799A] was tested. Which potency estimated from few doses (CDK17; compound concentrations: 100 nM and 1000 nM (sheet 'Samples'), CATDS: 4.1653075396407099E-2) did it give?
The potency estimated from few doses was 2170 nM.

How did the potency estimated from few doses (FN3KRP; compound concentrations: 100 nM and 1000 nM (sheet 'Samples'), CATDS: 0.17784341210851801) turn out when `Cc1ccc(CC(=O)N2CCc3cc(-c4cn(C)c5ncnc(N)c45)ccc32)cc1` [GSK2634758A] was run?
Its potency estimated from few doses is 1240 nM.

Which results are given for `CCS(=O)(=O)c1ccc(OC)c(Nc2ncc(-c3cccc(F)c3)o2)c1` [GW621970X_KCGS]?
potency estimated from few doses (ACAD8; [1]): 2330 nM; potency estimated from few doses (FLT4; [1]): 574 nM

Which potency estimated from few doses (FN3KRP; compound concentrations: 100 nM and 1000 nM (sheet 'Samples'), CATDS: 0.20437737337719999) does the source give for `Cc1ccc(NC(=O)c2ccc(Cl)cc2)cc1-c1ccc(C(=O)Nc2ccncc2)cc1` [GSK1398467A] here?
The potency estimated from few doses was 1180 nM.

For `COc1ccc(S(=O)(=O)NC2CCN(c3cc(C)nc(Nc4cccc(C#N)c4)n3)CC2)cc1.O=C(O)C(F)(F)F` [GSK1653539A], which potency estimated from few doses (FN3KRP; compound concentrations: 100 nM and 1000 nM (sheet 'Samples'), CATDS: 0.40384988174316899) is on record?
Its potency estimated from few doses is 910 nM.

For `COc1ccc(-c2nn3ncccc3c2-c2ccnc(Nc3ccc4c(c3)OCCO4)n2)cc1` [GW827106X], which potency estimated from few doses (DDR2; compound concentrations: 100 nM and 1000 nM (sheet 'Samples'), CATDS: 4.9498926543833199E-2) is on record?
The potency estimated from few doses was 1520 nM.

And the potency estimated from few doses (MAPK14; compound concentrations: 100 nM and 1000 nM (sheet 'Samples'), CATDS: 7.81285273726149E-2)?
Its potency estimated from few doses is 610 nM.

Which results are given for `Fc1cccc(COc2ccc(Nc3ncncc3C#Cc3ccccc3)cc2Cl)c1` [GW651576X]?
potency estimated from few doses (ACAD8; compound concentrations: 100 nM and 1000 nM (sheet 'Samples'), CATDS: 5.0604868868818903E-2): 1740 nM; potency estimated from few doses (CDK17; compound concentrations: 100 nM and 1000 nM (sheet 'Samples'), CATDS: 4.4959210496165199E-2): 2290 nM; potency estimated from few doses (NQO1; compound concentrations: 100 nM and 1000 nM (sheet 'Samples'), CATDS: 4.6647451225595299E-2): 2090 nM

Which potency estimated from few doses (FN3KRP; compound concentrations: 100 nM and 1000 nM (sheet 'Samples'), CATDS: 0.34838904093032003) does the source give for `Cc1ccc(C(=O)NC2CC2)cc1-c1ccc2[nH]ncc2c1` [GW820759X] here?
Its potency estimated from few doses is 1060 nM.

Which results are given for `Fc1ccc(-c2ncn(C3CCNCC3)c2-c2ccnc(Oc3ccc4c(c3)OCO4)n2)cc1` [SB-250715]?
potency estimated from few doses (ACAD8; [1]): 1570 nM; potency estimated from few doses (CDK16; [1]): 2360 nM; potency estimated from few doses (MAPK14; [1]): 10.7 nM; potency estimated from few doses (NQO1; [1]): 1700 nM

Which potency estimated from few doses (FN3KRP; [1]) does the source give for `Cl.Oc1ccc2ncnc(Nc3ccc(OCc4ccccc4)cc3)c2c1` [GI262866A] here?
Its potency estimated from few doses is 762 nM.

What about the potency estimated from few doses (MAPK14; [1]) of the same compound?
Its potency estimated from few doses is 770 nM.

Which potency estimated from few doses (CDK16; [1]) does the source give for `COc1ccccc1C(=O)c1cnc(NC2CCN(S(C)(=O)=O)CC2)nc1N` [RO4514610-000] here?
The potency estimated from few doses was 721 nM.

And the potency estimated from few doses (CDK17; [1])?
Its potency estimated from few doses is 732 nM.

`COc1ccccc1-c1cc(/C=C2\C(=O)Nc3ncc(Br)cc32)cc(Br)c1O` [GW442130X] was tested. Which potency estimated from few doses (NQO1; [1]) did it give?
The potency estimated from few doses was 1260 nM.
